By AC50 is commonly meant the midpoint of the concentration-response curve, whichever way the signal moves.

Activity calls are given as the source filed them. Rule for the calls: active = hit-call score of the fitted dose curve at least 0.9, where 1 is the maximum; inactive = score below 0.9.

Read-out in assay [1]: Matrix Metallopeptidase 9 (MMP9), MMP9 (gene 4318)
Description: BSK_KF3CT_MMP9: BioMAP Diversity Plus: KF3CT Assay for Matrix Metallopeptidase 9 (MMP9) Biomarker Activity (AID 2283074). The settings on record: primary human keratinocytes with fibroblasts; actives raise or lower the signal. Summed up: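 Keratinocyte plus foreskin fibroblast human primary skin co-culture was dosed with chemical and MMP-9 was quantified by ELISA 24 h later. Bidirectional curve fitting used DMSO as negative control and activity baseline.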

Read-out in assay [2]: urokinase plasminogen activator (uPA), PLAU (gene 5328)
Description: BSK_KF3CT_uPA: BioMAP Diversity Plus: KF3CT Assay for urokinase plasminogen activator (uPA) Biomarker Activity (AID 2283075). The settings on record: primary human keratinocytes with fibroblasts; actives raise or lower the signal. A digest of the protocol:
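Human keratinocyte plus foreskin fibroblast primary co-culture exposed to chemical for 24 h. uPA levels were quantified by ELISA, and activity was fitted bidirectionally against a DMSO negative-control baseline.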

Read-out in assay [3]: CD40, CD40 (gene 958)
Description: BSK_LPS_CD40: BioMAP Diversity Plus: LPS Assay for CD40 Biomarker Activity (AID 2283076). The settings on record: primary human HUVEC with PBMC; actives raise or lower the signal. Summed up: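 Using a multiplexed primary human co-culture (umbilical vein endothelium plus PBMC), CD40 was read by ELISA 24 h after dosing, with cytotoxicity tracked by sulforhodamine B staining of parallel cultures and activity fitted bidirectionally versus DMSO.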

Read-out in assay [4]: E-selectin (Homo sapiens) (UniProt P16581)
Description: BSK_LPS_Eselectin: BioMAP Diversity Plus: LPS Assay for Eselectin Biomarker Activity (AID 2283077). The settings on record: primary human HUVEC with PBMC; actives raise or lower the signal. A digest of the protocol: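 Dose chemical onto LPS-driven HUVEC/PBMC co-culture; after 24 h, run ELISA for E-selectin; fit up- and down-going responses relative to DMSO control.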

Read-out in assay [5]: Interleukin-8 (IL8), CXCL8 (gene 3576)
The assay can be described thus: BSK_LPS_IL8: BioMAP Diversity Plus: LPS Assay for Interleukin-8 (IL8) Biomarker Activity (AID 2283078). To be noted: primary human HUVEC with PBMC; actives raise or lower the signal. Summed up: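 In this LPS system, chemical-treated human umbilical vein endothelium/PBMC co-cultures were harvested at 24 h for IL-8 ELISA.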

A short description of assay [6]: BSK_LPS_SRB: Viability Assessment in the BioMAP Diversity Plus: LPS Assay (AID 2283079).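 Note: total protein by sulforhodamine B absorbance as a cytotoxicity measure; measured one day after compound addition; fitted in both directions against DMSO so loss or gain of signal counts.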 To be noted: primary human HUVEC with PBMC. A digest of the protocol:
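Cytotoxicity endpoint in human endothelial–PBMC co-culture: 24 h exposure, then SRB (0.1%) staining, 560 nm read.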

Read-out in assay [7]: Interleukin-1 alpha (IL1a), IL1A (gene 3552)
The assay can be described thus: BSK_LPS_IL1a: BioMAP Diversity Plus: LPS Assay for Interleukin-1 alpha (IL1a) Biomarker Activity (AID 2283080). To be noted: primary human HUVEC with PBMC; actives raise or lower the signal. A digest of the protocol:
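Primary human HUVEC and PBMC co-culture stimulated with LPS is dosed and harvested at 24 h. Both increases and decreases in ELISA-measured IL-1a are scored relative to DMSO.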

Read-out in assay [8]: Monocyte Chemoattractant Protein-1 (MCP1), CCL2 (gene 6347)
Description: BSK_LPS_MCP1: BioMAP Diversity Plus: LPS Assay for Monocyte Chemoattractant Protein-1 (MCP1) Biomarker Activity (AID 2283081). To be noted: primary human HUVEC with PBMC; actives raise or lower the signal. Summed up:
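Values derive from bidirectional fitting against DMSO of ELISA-measured MCP-1 in a human primary endothelial and mononuclear cell co-culture, 24 h after chemical addition under LPS activation.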

Assay [9] is described as follows: BSK_LPS_PGE2: BioMAP Diversity Plus: LPS Assay for Prostaglandin E2 (PGE2) Biomarker Activity (AID 2283082).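 For AC50: secreted prostaglandin E2 measured by ELISA in LPS-stimulated co-culture.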 The settings on record: primary human HUVEC with PBMC; actives raise or lower the signal. A digest of the protocol: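 LPS-activated HUVEC/PBMC co-culture; cmpd dosed, 24 h; PGE2 by ELISA; bidirectional fit vs DMSO; SRB (0.1%, TCA-fixed, 560 nm) in parallel plates for overt cytotox.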

Read-out in assay [10]: Macrophage colony-stimulating factor (MCSF), CSF1 (gene 1435)
Description: BSK_LPS_MCSF: BioMAP Diversity Plus: LPS Assay for Macrophage colony-stimulating factor (MCSF) Biomarker Activity (AID 2283083). The settings on record: primary human HUVEC with PBMC; actives raise or lower the signal. Summed up: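 Bidirectional fit versus DMSO of ELISA-measured M-CSF in co-cultured human umbilical vein endothelial cells and PBMC, sampled 24 h after dosing.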

Read-out in assay [11]: Tissue Factor, F3 (gene 2152)
The assay can be described thus: BSK_LPS_TissueFactor: BioMAP Diversity Plus: LPS Assay for Tissue Factor Biomarker Activity (AID 2283084). The settings on record: primary human HUVEC with PBMC; actives raise or lower the signal. Summed up:
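Read-out: CD142 ELISA, 24 h. System: LPS-driven human endothelial/PBMC co-culture. Analysis: up- or down-signal fitted against DMSO.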

Read-out in assay [12]: Tumor necrosis factor (Homo sapiens) (UniProt P01375)
The assay can be described thus: BSK_LPS_TNFa: BioMAP Diversity Plus: LPS Assay for Tumour Necrosis Factor alpha (TNFa) Biomarker Activity (AID 2283085). To be noted: primary human HUVEC with PBMC; actives raise or lower the signal. A digest of the protocol:
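Read-out is ELISA of TNFa in primary human endothelial cell–PBMC co-cultures at 24 h after compound. Activity in either direction was fitted against DMSO.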

Read-out in assay [13]: Vascular cell adhesion molecule 1 (VCAM1), VCAM1 (gene 7412)
The assay can be described thus: BSK_LPS_VCAM1: BioMAP Diversity Plus: LPS Assay for Vascular cell adhesion molecule 1 (VCAM1) Biomarker Activity (AID 2283086). The settings on record: primary human HUVEC with PBMC; actives raise or lower the signal. Summed up:
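HUVEC + PBMC co-culture, LPS system; compound 24 h; VCAM-1 by ELISA; bidirectional fit vs DMSO control; parallel SRB (0.1%, TCA-fixed, 560 nm) for cytotoxicity.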

Read-out in assay [14]: CD38, CD38 (gene 952)
Description: BSK_SAg_CD38: BioMAP Diversity Plus: SAg Assay for CD38 Biomarker Activity (AID 2283087). To be noted: primary human HUVEC with PBMC; actives raise or lower the signal. Summed up: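 Human HUVEC plus PBMC co-culture stimulated with superantigen; CD38 measured by ELISA 24 h after chemical dosing. Fluorescence read-out, bidirectional fit against DMSO; cytotoxicity tracked in parallel by SRB and Alamar Blue.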

Read-out in assay [15]: CD40, CD40 (gene 958)
The assay can be described thus: BSK_SAg_CD40: BioMAP Diversity Plus: SAg Assay for CD40 Biomarker Activity (AID 2283088). To be noted: primary human HUVEC with PBMC; actives raise or lower the signal. Summed up:
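Endpoint derived by fitting increases or decreases versus DMSO controls. CD40 is detected by fluorescence ELISA in a human vascular co-culture of endothelium and PBMC at 24 h.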

Read-out in assay [16]: CD69, CD69 (gene 969)
The assay can be described thus: BSK_SAg_CD69: BioMAP Diversity Plus: SAg Assay for CD69 Biomarker Activity (AID 2283089).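 For AC50: cell surface CD69 protein quantified by ELISA with fluorescence detection.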 To be noted: primary human HUVEC with PBMC; actives raise or lower the signal. Summed up: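 Endothelial/PBMC co-culture; chemical added; 24 h incubation; CD69 ELISA with fluorescence detection; bidirectional fit vs DMSO.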

Read-out in assay [17]: Monocyte Chemoattractant Protein-1 (MCP1), CCL2 (gene 6347)
The assay can be described thus: BSK_SAg_MCP1: BioMAP Diversity Plus: SAg Assay for Monocyte Chemoattractant Protein-1 (MCP1) Biomarker Activity (AID 2283090). The settings on record: primary human HUVEC with PBMC; actives raise or lower the signal. A digest of the protocol:
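MCP-1 levels in the endothelial–PBMC SAg co-culture were quantified by ELISA at 24 h post-dosing; both increases and decreases versus DMSO scored. Cytotoxicity monitored by SRB total protein in parallel cultures.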

Read-out in assay [18]: E-selectin (Homo sapiens) (UniProt P16581)
Description: BSK_SAg_Eselectin: BioMAP Diversity Plus: SAg Assay for Eselectin Biomarker Activity (AID 2283091). To be noted: primary human HUVEC with PBMC; actives raise or lower the signal. A digest of the protocol:
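Endpoint values derive from bidirectional fitting relative to DMSO, using ELISA-measured E-selectin in a human vascular co-culture (umbilical vein endothelium plus PBMC) sampled 24 h after dosing.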

Read-out in assay [19]: Monokine induced gamma interferon (MIG), CXCL9 (gene 4283)
The assay can be described thus: BSK_SAg_MIG: BioMAP Diversity Plus: SAg Assay for Monokine induced gamma interferon (MIG) Biomarker Activity (AID 2283092). To be noted: primary human HUVEC with PBMC; actives raise or lower the signal. Summed up: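 Measures CXCL9 protein by ELISA in a human vascular primary-cell co-culture (umbilical vein endothelium with PBMC) 24 h after chemical addition. Activity is scored up or down from the DMSO control.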

E-selectin (Homo sapiens), sequence (P16581 whole entry, looked up): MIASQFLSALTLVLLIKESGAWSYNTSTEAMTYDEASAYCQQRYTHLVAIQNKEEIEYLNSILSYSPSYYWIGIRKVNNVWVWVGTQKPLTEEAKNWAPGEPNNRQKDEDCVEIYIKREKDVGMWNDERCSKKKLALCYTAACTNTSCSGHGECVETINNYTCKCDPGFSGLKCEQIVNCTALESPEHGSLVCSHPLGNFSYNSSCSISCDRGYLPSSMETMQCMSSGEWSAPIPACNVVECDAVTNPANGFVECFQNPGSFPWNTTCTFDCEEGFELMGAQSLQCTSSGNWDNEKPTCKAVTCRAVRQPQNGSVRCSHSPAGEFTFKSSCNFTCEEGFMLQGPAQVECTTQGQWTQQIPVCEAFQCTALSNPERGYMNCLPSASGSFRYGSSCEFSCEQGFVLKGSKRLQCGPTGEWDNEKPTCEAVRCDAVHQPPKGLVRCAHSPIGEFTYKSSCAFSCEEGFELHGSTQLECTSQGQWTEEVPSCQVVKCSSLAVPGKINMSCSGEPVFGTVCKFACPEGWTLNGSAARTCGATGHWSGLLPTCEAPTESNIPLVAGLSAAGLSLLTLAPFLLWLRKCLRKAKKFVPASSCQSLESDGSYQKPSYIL
Tumor necrosis factor (Homo sapiens), sequence (P01375 whole entry, looked up): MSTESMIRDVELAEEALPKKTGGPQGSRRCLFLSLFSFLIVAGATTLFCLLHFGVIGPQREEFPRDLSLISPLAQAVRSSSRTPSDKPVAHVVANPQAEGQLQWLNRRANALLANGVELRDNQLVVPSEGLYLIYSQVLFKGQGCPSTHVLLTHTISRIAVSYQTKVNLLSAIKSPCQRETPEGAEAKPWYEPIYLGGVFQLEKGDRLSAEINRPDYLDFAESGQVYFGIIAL

For `Cc1ccc(C(C)C)cc1`, the result in [1], in [2], in [3], in assay [4], in assay [5] and in assay [6] was inactive. Moreover, the result in assay [7], in [8], in assay [9], in assay [10], in assay [11] and in [12] was inactive. Further, the result in assay [13], in [14], in assay [15], in assay [16], in assay [17] and in [18] was inactive. Besides, the outcome in assay [19] was inactive.

For `CC[C@@H]1C[C@H](N(Cc2cc(C(F)(F)F)cc(C(F)(F)F)c2)C(C)=O)c2cc(C(F)(F)F)ccc2N1C(=O)OC(C)C`, the outcome in assay [1], in assay [2], in [3], in assay [4], in assay [5] and in assay [6] was inactive. Also, the outcome in assay [7], in [8], in assay [9], in [10], in [11] and in assay [12] was inactive. In addition, the result in assay [13], in assay [14], in [15], in assay [16], in [17] and in assay [18] was inactive. In addition, the result in assay [19] was inactive.

`Cc1occc1C(=O)Nc1ccc(C(=O)N2CCC(F)(F)/C(=C\C(=O)N3CCC(N4CCCCC4)CC3)c3ccccc32)cc1`: the result in [1], in assay [2], in assay [3], in [4], in assay [5] and in assay [7] was inactive. For the same compound, the result in [8], in [9], in assay [10], in assay [11], in assay [12] and in [13] was inactive. In addition, the result in [14], in assay [15], in [16], in assay [17] and in assay [18] was inactive.

As to `CC[C@H](NC(=O)c1cc(F)ccc1NS(=O)(=O)c1cccc2cccnc12)c1ccccc1`, the outcome in [1], in assay [2], in assay [3], in [4], in assay [5] and in assay [6] was inactive. For the same compound, the outcome in assay [7], in [8], in [10], in assay [11], in [12] and in [13] was inactive. In addition, in assay [14], the outcome was inactive. Further, the AC50 is 8.72 µM (active) in [9]; 6.29 µM (active) in assay [15]; 10.5 µM (active) in assay [16]; 5.84 µM (active) in assay [17]; 4 µM (active) in assay [18].

For the origin of these results see PubChem BioAssay (EPA / NIEHS).
